Normalized growth data for one compound are collected here from PubChem BioAssay AID1159580 (chemical genetic matrix, 2015).

A short description of the experiment: chemical genetic growth profiling, strain panel (AID 1159580).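 Also: tested at 20 µM; growth read once vehicle control cultures reached saturation at 30 °C; 1 = growth at the plate median or of vehicle wells; lower values mean less growth of the strain.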 The following applies: S. cerevisiae deletion strains, growth OD.

Hit rate of the full screen: of about 5,500 compounds, about 2,000 (36%) were called active. Not shown: some 18% with an inconclusive outcome. The list shows a part of the results. Unmarked numbers belong to inactive results. Rule as the data show it: active = normalized growth mostly below about 0.91 (no sharp cut-off); inconclusive = no clear call, values can overlap the other calls; inactive = mostly above about 0.92.

For `CCCCCCCC/C=C\CCCCCCCC(=O)NCCc1ccc(O)c(O)c1`, the normalized growth runs as follows: (locus YAL040C, strain CLN3, stronger effect = lower value) 1.01; (locus YCL061C, strain MRC1 (second series), stronger effect = lower value) 0.987; (locus YDR363W, strain ESC2, stronger effect = lower value) 0.981; (locus YER002W, strain NOP16, stronger effect = lower value) 1; (locus YGR229C, strain SMI1, stronger effect = lower value) 0.811 (active); (locus YMR307W, strain GAS1, stronger effect = lower value) 0.987. Further, the normalized growth runs as follows: (locus YNL153C, strain GIM3, stronger effect = lower value) 0.811 (active); (locus YNL175C, strain NOP13, stronger effect = lower value) 0.999; (locus YNL197C, strain WHI3, stronger effect = lower value) 0.987; (locus YNL224C, strain SQS1, stronger effect = lower value) 1.02; (locus YOR083W, strain WHI5 (second series), stronger effect = lower value) 0.876; (locus YPL055C, strain LGE1, stronger effect = lower value) 1. Moreover, for the setting “locus YPL241C, strain CIN2, stronger effect = lower value”, the normalized growth is 0.993.
